Measured values reported in the supplement of paper PMC11001985.

compound: C#CCNC(=O)CCSSCCC(=O)NCCc1ccc(C=O)c(C=O)c1; assay: lysine labeling ratio R10:1 (500 µM / 50 µM probe), SILAC-ABPP in living cells; higher = lower intrinsic lysine reactivity toward the probe, active = 2 or less; details: HeLa; probe concentrations 500 vs 50 µM
Procedure, shortened: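 For each lysine, R is the median over forward and reverse replicates of the filtered median MS1 peptide ratio of high probe to low probe. The probe, an alkyne-tagged, disulfide-linked lysine probe, was given at 500 µM or 50 µM to living SILAC light and heavy HeLa cells in PBS at room temperature, with label swaps. Values are capped at 20.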

Chain of UniProt P10586 (P10586 whole entry): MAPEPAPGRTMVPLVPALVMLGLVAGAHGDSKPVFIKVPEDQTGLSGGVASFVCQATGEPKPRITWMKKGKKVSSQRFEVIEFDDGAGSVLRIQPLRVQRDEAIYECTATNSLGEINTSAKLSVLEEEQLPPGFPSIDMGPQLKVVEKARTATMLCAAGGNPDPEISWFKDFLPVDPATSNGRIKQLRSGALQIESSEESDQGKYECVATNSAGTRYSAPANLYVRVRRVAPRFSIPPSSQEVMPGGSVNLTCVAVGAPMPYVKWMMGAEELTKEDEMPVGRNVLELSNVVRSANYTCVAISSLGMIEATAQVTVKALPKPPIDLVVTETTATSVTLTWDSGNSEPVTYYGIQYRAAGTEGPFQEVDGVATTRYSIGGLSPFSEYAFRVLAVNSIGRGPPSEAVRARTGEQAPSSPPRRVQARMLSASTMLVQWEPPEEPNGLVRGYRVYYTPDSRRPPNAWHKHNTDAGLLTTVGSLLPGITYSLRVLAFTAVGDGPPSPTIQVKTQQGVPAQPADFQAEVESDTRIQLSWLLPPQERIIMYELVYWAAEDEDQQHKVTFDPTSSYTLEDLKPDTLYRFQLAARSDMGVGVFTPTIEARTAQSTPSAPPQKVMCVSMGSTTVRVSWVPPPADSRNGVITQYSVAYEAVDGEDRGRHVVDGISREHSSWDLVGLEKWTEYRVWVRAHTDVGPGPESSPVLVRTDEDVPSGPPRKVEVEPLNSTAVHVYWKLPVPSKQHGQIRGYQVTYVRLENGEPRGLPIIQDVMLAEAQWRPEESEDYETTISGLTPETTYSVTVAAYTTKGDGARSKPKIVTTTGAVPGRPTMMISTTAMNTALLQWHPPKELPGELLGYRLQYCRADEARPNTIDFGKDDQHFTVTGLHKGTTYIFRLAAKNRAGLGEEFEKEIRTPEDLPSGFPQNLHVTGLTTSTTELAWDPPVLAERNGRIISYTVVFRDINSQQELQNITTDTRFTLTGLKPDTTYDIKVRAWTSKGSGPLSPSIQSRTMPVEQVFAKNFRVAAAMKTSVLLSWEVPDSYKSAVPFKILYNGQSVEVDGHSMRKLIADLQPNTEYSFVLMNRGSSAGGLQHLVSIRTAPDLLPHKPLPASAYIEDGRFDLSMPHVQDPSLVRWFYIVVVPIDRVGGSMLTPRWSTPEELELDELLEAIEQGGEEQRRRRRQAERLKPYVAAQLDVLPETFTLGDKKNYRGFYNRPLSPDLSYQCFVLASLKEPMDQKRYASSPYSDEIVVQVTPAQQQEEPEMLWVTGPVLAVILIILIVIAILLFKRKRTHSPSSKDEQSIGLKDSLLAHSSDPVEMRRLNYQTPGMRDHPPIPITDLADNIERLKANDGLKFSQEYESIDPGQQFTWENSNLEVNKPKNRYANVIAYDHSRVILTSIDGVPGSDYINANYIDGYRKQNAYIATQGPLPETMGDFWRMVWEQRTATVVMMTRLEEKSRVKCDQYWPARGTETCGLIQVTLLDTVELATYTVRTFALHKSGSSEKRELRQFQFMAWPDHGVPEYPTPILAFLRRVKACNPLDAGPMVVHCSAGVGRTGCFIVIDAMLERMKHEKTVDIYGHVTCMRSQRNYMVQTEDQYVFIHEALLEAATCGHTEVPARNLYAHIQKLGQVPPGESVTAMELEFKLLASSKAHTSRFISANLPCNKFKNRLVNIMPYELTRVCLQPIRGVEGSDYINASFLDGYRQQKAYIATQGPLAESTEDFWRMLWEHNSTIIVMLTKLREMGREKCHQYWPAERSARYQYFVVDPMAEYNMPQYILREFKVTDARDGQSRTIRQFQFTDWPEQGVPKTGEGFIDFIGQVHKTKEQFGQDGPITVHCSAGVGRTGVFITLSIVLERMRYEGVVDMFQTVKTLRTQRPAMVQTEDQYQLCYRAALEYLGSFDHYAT
Chain of UniProt P61026 (P61026 whole entry): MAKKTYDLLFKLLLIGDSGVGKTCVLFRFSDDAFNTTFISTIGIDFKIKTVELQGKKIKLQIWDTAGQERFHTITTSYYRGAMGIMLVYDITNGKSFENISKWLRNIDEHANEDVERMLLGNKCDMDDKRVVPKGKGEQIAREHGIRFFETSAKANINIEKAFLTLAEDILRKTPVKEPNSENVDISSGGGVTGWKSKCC
Chain of UniProt Q9BZM4 (Q9BZM4 whole entry): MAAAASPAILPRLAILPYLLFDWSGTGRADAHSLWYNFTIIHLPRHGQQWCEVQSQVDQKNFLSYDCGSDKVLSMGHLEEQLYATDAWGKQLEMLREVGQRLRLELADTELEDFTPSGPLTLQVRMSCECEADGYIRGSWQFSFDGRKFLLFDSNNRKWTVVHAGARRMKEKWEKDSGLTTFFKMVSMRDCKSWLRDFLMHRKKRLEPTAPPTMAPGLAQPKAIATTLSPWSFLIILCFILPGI
Chain of UniProt P43121 (P43121 whole entry): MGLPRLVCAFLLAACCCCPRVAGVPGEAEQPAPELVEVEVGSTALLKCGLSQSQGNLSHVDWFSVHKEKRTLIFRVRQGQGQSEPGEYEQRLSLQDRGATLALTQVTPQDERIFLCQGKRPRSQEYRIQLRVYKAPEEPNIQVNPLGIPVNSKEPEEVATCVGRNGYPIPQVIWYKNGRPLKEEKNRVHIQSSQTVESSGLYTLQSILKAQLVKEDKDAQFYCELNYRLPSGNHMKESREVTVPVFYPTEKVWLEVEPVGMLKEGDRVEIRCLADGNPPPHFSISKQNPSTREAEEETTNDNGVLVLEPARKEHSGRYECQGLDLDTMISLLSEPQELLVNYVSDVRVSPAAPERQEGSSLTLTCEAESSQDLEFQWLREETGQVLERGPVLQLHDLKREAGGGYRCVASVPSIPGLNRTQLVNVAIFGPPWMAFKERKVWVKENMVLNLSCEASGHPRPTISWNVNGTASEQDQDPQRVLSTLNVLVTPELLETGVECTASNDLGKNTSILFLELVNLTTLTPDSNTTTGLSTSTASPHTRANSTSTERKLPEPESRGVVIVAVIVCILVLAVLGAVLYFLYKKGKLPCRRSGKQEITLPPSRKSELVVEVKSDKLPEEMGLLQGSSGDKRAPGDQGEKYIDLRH
Chain of UniProt Q13308 (Q13308 whole entry): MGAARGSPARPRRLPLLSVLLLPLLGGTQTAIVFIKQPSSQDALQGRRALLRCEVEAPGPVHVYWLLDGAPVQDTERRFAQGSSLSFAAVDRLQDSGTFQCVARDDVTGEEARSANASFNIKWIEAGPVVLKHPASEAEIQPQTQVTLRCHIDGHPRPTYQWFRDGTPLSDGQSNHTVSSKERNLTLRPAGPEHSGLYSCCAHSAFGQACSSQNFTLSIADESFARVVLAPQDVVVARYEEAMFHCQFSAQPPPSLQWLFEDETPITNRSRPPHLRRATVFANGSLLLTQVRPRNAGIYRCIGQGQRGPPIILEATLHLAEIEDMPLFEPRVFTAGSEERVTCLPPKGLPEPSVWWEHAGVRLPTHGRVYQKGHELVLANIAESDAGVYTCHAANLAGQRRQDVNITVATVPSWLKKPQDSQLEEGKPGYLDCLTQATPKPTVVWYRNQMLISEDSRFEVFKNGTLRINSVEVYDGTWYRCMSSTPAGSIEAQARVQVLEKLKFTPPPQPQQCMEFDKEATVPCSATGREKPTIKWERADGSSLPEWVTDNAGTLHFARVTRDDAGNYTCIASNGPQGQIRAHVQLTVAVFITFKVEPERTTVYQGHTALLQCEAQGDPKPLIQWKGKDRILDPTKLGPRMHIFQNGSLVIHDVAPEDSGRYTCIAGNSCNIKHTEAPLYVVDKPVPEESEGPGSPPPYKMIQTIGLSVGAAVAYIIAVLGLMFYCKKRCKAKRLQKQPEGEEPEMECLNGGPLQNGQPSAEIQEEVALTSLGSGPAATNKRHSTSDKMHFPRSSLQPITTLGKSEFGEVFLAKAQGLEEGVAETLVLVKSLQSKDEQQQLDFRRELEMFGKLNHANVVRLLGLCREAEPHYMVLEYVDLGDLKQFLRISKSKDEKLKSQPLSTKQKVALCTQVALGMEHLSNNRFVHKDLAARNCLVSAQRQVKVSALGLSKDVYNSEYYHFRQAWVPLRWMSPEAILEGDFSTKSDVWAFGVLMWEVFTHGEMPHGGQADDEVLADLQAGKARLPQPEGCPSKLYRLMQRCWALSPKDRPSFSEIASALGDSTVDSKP
Chain of UniProt Q8TCZ2 (Q8TCZ2 whole entry): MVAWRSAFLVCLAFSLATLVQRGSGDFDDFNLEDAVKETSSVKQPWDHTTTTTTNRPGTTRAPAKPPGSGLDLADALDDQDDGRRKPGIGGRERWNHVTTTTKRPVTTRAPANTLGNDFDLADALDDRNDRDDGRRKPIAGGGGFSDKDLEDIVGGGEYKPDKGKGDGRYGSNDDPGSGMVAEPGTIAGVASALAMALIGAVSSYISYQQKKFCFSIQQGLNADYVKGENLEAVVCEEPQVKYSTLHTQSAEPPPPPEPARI
Chain of UniProt P80303 (P80303 whole entry): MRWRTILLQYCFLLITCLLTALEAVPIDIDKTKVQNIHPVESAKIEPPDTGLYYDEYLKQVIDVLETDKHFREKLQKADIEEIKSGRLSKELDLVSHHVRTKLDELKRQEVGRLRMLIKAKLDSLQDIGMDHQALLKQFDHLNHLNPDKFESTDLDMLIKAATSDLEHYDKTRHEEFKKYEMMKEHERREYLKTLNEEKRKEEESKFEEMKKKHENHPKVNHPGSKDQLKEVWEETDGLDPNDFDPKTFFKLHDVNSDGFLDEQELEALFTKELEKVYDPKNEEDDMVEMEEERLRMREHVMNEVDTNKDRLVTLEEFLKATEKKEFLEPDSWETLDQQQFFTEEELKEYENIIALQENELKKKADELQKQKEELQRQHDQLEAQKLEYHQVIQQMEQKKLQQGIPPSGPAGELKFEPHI
Chain of UniProt Q14165 (Q14165 whole entry): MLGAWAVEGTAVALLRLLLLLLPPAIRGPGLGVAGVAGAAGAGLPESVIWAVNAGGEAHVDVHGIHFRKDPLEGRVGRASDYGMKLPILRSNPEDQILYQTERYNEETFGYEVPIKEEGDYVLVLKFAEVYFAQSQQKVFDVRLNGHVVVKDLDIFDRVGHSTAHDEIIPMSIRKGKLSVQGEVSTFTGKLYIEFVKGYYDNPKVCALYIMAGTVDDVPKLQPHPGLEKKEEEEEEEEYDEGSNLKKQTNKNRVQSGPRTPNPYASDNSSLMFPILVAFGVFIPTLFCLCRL

Lysine labeling ratio R10:1, inactive:
UniProt P25705 (lysine site: K230) 2.24
GDI2 (lysine site: K435) (UniProt P50395) 4.66
EGFR (lysine site: K327) (UniProt P00533) 5.84
UniProt Q9BZM4 (lysine site: K148) 2.1
PTK7 (lysine site: K636) (UniProt Q13308) 11
MLEC (lysine site: K85) (UniProt Q14165) 2.36
MYH9 (lysine site: K860) (UniProt P35579) 2.67
PTPRF (lysine site: K1016) (UniProt P10586) 3.97
PTPRF (lysine site: K204) (UniProt P10586) 4.93
RTN3 (lysine site: K998) (UniProt O95197) 4.14
GPI (lysine site: K447) (UniProt P06744) 2.73
NUCB2 (lysine site: K184) (UniProt P80303) 2.65
UniProt P23352 (lysine site: K411) 2.12
SLC3A2 (lysine site: K245) (UniProt P08195) 5.72
MCAM (lysine site: K217) (UniProt P43121) 2.14
UniProt Q15149 (lysine site: K300) 2.94
CADM1 (lysine site: K93) (UniProt Q9BY67) 4.95
CD99L2 (lysine site: K86) (UniProt Q8TCZ2) 3.94

Lysine labeling ratio R10:1, active:
COL5A1 (lysine site: K1708) (UniProt P20908) 1.7
UniProt P61026 (lysine site: K136) 1.9
HSPE1 (lysine site: K86) (UniProt P61604) 1.85
VPS35 (lysine site: K515) (UniProt Q96QK1) 1.25
HSPA5 (lysine site: K164) (UniProt P11021) 0.987
